Records with an inconclusive call do not appear. The source made the active and inactive calls. The call rests on the fitted dose curve.
Tests used:
[1] = target: Acetylcholinesterase (Homo sapiens) (UniProt P22303); test: Acetylcholinesterase (AChE) small molecule antagonists: colormetric cell-based qHTS assay (AID 1347395); details: SH-SY5Y cells AChE activity, colorimetric (Ellman); series mostly up to 115 µM; further: nearly all actives have a fitted effect of over 30% in size
In short: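 Colorimetric readout: DTNB quantifies thiocholine from acetylthiocholine hydrolysed by endogenous AChE of SH-SY5Y cells (2,000/well, plated overnight). Compound pretreatment 30 min, substrate incubation 90 min, both 37 C.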

[2] = target: Acetylcholinesterase (Homo sapiens) (UniProt P22303); test: Acetylcholinesterase (AChE) small molecule antagonists: enzyme-based qHTS assay (AID 1347397); details: Potency: AChE enzyme activity inhibition; outcome: AChE enzyme activity inhibition; series mostly up to 115 µM; further: nearly all actives have a fitted effect of over 55% in size
In short: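 Absorbance-based detection of thiocholine with DTNB served as the read-out. Recombinant human AChE was exposed to compound for 30 min at RT before a 10 min RT incubation with acetylthiocholine.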

[3] = target: Acetylcholinesterase (Homo sapiens) (UniProt P22303); test: Acetylcholinesterase (AChE) small molecule antagonists: fluorescence cell-based qHTS assay (AID 1347398); details: SH-SY5Y cells; Potency: AChE activity; outcome: AChE activity; series mostly up to 115 µM; further: nearly all actives have a fitted effect of over 50% in size
In short: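 Fluorimetric cell-based assay: intact SH-SY5Y cells, 30 min compound preincubation at 37 C, acetylthiocholine substrate with thiol probe Thiolite Green, 40 min RT development, fluorescence 490/520 nm.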

[4] = target: Acetylcholinesterase (Homo sapiens) (UniProt P22303); test: Acetylcholinesterase (AChE) small molecule antagonists: enzyme-based qHTS assay with human liver microsomes (AID 1347399); details: Potency: qHTS inhibition; outcome: qHTS inhibition; series mostly up to 115 µM; further: nearly all actives have a fitted effect of over 60% in size
In short: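 Recombinant human AChE (50 mU/mL in the enzyme mix) and human liver microsomes (0.25 mg/mL final) were preincubated with compound and NADPH (0.25 mg/mL final) for 30 min at 37 C. Acetylthiocholine/DTNB was then added; thiocholine was read colorimetrically after 10 min at room temperature.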
On the % scale 0 is the no-effect control and ±100 the full control effect.

Sequence of Acetylcholinesterase (Homo sapiens) (P22303 whole entry, looked up): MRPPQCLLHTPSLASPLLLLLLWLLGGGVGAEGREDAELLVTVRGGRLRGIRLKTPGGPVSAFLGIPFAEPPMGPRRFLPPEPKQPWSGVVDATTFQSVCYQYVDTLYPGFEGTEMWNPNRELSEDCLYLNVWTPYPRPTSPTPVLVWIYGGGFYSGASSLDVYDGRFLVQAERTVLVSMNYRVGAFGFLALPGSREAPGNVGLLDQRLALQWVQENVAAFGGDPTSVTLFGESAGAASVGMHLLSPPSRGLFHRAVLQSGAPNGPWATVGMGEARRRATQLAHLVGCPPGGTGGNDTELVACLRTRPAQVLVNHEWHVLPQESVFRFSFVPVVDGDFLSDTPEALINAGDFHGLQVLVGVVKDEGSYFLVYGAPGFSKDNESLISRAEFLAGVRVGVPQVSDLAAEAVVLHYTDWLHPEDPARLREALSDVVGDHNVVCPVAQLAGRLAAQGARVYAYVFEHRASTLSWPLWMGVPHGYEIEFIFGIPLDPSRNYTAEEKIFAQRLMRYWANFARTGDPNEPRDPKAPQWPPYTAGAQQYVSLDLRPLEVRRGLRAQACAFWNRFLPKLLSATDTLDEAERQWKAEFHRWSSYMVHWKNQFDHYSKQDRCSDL

CCCCCCCCCCCl
inactive: Potency [1] | Potency [2] | Potency [3] | Potency [4]

Cn1cnc2ncnc(N)c21
inactive: Potency [1] | Potency [2] | Potency [3] | Potency [4]

Cc1ccc(N/N=c2\c(=O)cc/c(=N\Nc3ccc(S(=O)(=O)O)cc3)c2=O)c(C)c1
inactive: Potency [1] | Potency [2] | Potency [3] | Potency [4]

COC(C)OC
inactive: Potency [1] | Potency [2] | Potency [3] | Potency [4]

CCCCCCCCCCCCS(=O)(=O)Cl
inactive: activity, negative = inhibition [1] -0.822% [at 23.6 µM] | activity change, negative = inhibition [2] 0.136% [at 23.6 µM] | activity change, negative = inhibition [3] 0.319% [at 23.8 µM] | activity change, negative = inhibition [4] 0.324% [at 23.6 µM]

CC1(C)CCC[C@]2(C)[C@H]3CCO[C@]3(C)CC[C@@H]12
inactive: Potency [1] | Potency [2] | Potency [3] | Potency [4]

CCOC(=O)[C@H](CCc1ccccc1)N[C@@H](C)C(=O)N1[C@H](C(=O)O)C[C@@H]2CCC[C@@H]21
inactive: Potency [1] | Potency [2] | Potency [3] | Potency [4]

CC1(C)CC(O)CC(C)(C)N1[O]
inactive: Potency [1] | Potency [2] | Potency [3] | Potency [4]

COc1cc(NS(=O)(=O)c2ccc(N)cc2)nc(C)n1
inactive: Potency [1] | Potency [2] | Potency [3] | Potency [4]

CC(C)(C)c1ccc(C=O)cc1
inactive: Potency [1] | Potency [2] | Potency [3] | Potency [4]

C=C(C)CS(=O)(=O)O
inactive: Potency [1] | Potency [2] | Potency [3] | Potency [4]

O=S(=O)(O)c1cc(I)c(O)c2ncccc12
inactive: Potency [1] | Potency [2] | Potency [3] | Potency [4]

CCO[Si](C)(OCC)OCC
inactive: Potency [1] | Potency [2] | Potency [3] | Potency [4]

c1ccc(-c2nn[nH]n2)cc1
inactive: Potency [1] | Potency [2] | Potency [3] | Potency [4]

NC(=O)c1ccc(N)cc1
inactive: Potency [1] | Potency [2] | Potency [3] | Potency [4]

CCOC(=O)C(C)(C)C
inactive: Potency [1] | Potency [2] | Potency [3] | Potency [4]

CCC(O)C(C)(C)C (centres undefined)
inactive: Potency [1] | Potency [2] | Potency [3] | Potency [4]

O=C1c2ccccc2-c2ccccc21
inactive: Potency [1] | Potency [2] | Potency [3] | Potency [4]

CCCCCCCCCCCCCCCCOS(=O)(=O)O
inactive: Potency [1] | Potency [2] | Potency [3] | Potency [4]

CCC1=C(C)CN(C(=O)NCCc2ccc(S(=O)(=O)NC(=O)NC3CCC(C)CC3)cc2)C1=O (centres undefined)
inactive: Potency [1] | Potency [2] | Potency [3] | Potency [4]

COc1cc(-c2ccc(N=C=O)c(OC)c2)ccc1N=C=O
inactive: Potency [1] | Potency [2] | Potency [3] | Potency [4]

C[C@@H]1C[C@H]2[C@@H]3C[C@H](F)C4=CC(=O)C(Cl)=C[C@]4(C)[C@@]3(F)[C@@H](O)C[C@]2(C)[C@@]1(O)C(=O)CO
inactive: Potency [1] | Potency [2] | Potency [3] | Potency [4]

C=C(C)C(=O)OCCC[Si](Cl)(Cl)Cl
inactive: Potency [1] | Potency [2] | Potency [3] | Potency [4]

CCC[C@@H]1C[C@@H](C(=O)N[C@@H]([C@H]2O[C@H](SC)[C@H](O)[C@@H](O)[C@H]2O)[C@@H](C)O)N(C)C1
inactive: Potency [1] | Potency [2] | Potency [3] | Potency [4]

CCN(Cc1cccc(S(=O)(=O)O)c1)c1ccc(C(=C2C=CC(=[N+](CC)Cc3cccc(S(=O)(=O)O)c3)C=C2)c2ccc(O)cc2S(=O)(=O)[O-])cc1
inactive: Potency [1] | Potency [2] | Potency [3] | Potency [4]

COc1cc(N)ccc1C
inactive: Potency [1] | Potency [2] | Potency [3] | Potency [4]

COc1cc(Cl)ccc1Oc1ccc(Cl)cc1Cl
inactive: Potency [1] | Potency [2] | Potency [3] | Potency [4]

O=C(O)/C=C/c1ccc(O)c(O)c1
inactive: Potency [1] | Potency [2] | Potency [3] | Potency [4]

Cc1c(C)c2c(c(C)c1OC(=O)CCC(=O)O)CC[C@@](C)(CCC[C@H](C)CCC[C@H](C)CCCC(C)C)O2
inactive: Potency [1] | Potency [2] | Potency [3] | Potency [4]

NC(=O)c1ccccc1
inactive: Potency [1] | Potency [2] | Potency [3] | Potency [4]

O=Cc1ccc(F)cc1
inactive: Potency [1] | Potency [2] | Potency [3] | Potency [4]

O=C(O)C(=O)Cc1c[nH]c2ccccc12
inactive: Potency [1] | Potency [2] | Potency [3] | Potency [4]

NC[C@H]1O[C@H](O[C@H]2[C@H](O)[C@@H](O[C@H]3O[C@H](CO)[C@@H](O)[C@H](N)[C@H]3O)[C@H](N)C[C@@H]2N)[C@H](O)[C@@H](O)[C@@H]1O
inactive: activity, negative = inhibition [1] -1.99% [at 10.5 µM] | activity change, negative = inhibition [2] 0.413% [at 10.5 µM] | activity change, negative = inhibition [3] 2.3% [at 10.5 µM] | activity change, negative = inhibition [4] -5.67% [at 10.5 µM]

OCCCc1cccnc1
inactive: Potency [1] | Potency [2] | Potency [3] | Potency [4]

CC[C@@H]1C[C@H](N(Cc2cc(C(F)(F)F)cc(C(F)(F)F)c2)C(C)=O)c2cc(C(F)(F)F)ccc2N1C(=O)OC(C)C
inactive: Potency [1] | Potency [2] | Potency [3] | Potency [4]

O=C(CO)[C@@H](O)[C@H](O)[C@@H](O)CO
inactive: Potency [1] | Potency [2] | Potency [3] | Potency [4]

O=C(O)c1cc(Cl)cc([N+](=O)[O-])c1Cl
inactive: Potency [1] | Potency [2] | Potency [3] | Potency [4]

CC(COc1ccccc1)NN (centres undefined)
inactive: Potency [1] | Potency [2] | Potency [3] | Potency [4]

CC(C)=CCCC(C)O (centres undefined)
inactive: Potency [1] | Potency [2] | Potency [3] | Potency [4]

C=C1CCC2CC1C2(C)C (centres undefined)
inactive: Potency [1] | Potency [2] | Potency [3] | Potency [4]

CCOc1ccccc1OCC
inactive: Potency [1] | Potency [2] | Potency [3] | Potency [4]

Reference: PubChem BioAssay (Tox21)
